Source: PubChem BioAssay AID900 (National Center for Advancing Translational Sciences (NCATS), 2007)
Several values for one entry are separate records, joined by “and”; a condition that tells them apart may be missing. Identical values can stand only once. In all, about 75,000 compounds went through this assay and about 20 (0.03%) were called active. Another 1% or so got no clear call; they are omitted. Calls come from the whole dose curve; as a rule, active = well fitted inhibition curve with a large enough effect; inconclusive = small, poorly fitted or top-dose-only effect; inactive = flat fitted curve, though single readings scatter. Not all results are given here.

What follows are compounds tested against Caspase-1 (Homo sapiens) (UniProt P29466) (assay: qHTS Assay for Allosteric/Competitive Inhibitors of Caspase-1). Settings: Caspase-1 enzyme, Ac-WEHD-AFC fluorogenic rate; series mostly up to 57.5 µM.
Description: NIH Molecular Libraries Screening Centers Network [MLSCN]
NIH Chemical Genomics Center [NCGC]
PI Name: Dr. James Wells,
Dr. Enrique Perez-Paya, Dr.Janice Williams, Dr. Dennis Wolan, a person
The caspases (Cysteine Aspartyl Protease) comprise a related family of 14 dimeric proteases that are critical mediators of apoptosis (programmed cell death) and inflammation. The caspases represent an important class of drug targets for stroke, ischemia, cancer and inflammatory diseases. […] One goal of this project was to identify compounds that act as allosteric inhibitors via stabilizing the procaspase form of the enzyme. Previous work in Well's laboratory has shown that such allosteric inhibitors can be identified and these act by binding at the dimer interface of enzyme (Hardy, Lam et al., 2004).
The biochemical assay was configured using purified caspase 1 at a high enzyme concentration to promote formation of the homodimers and thus facilitate the identification of allosteric inhibitors. The overall goal was to identify reversible inhibitors with better drug-like properties than the currently available set of aspartyl-containing peptidomimetics that covalently bind the active site. Caspase 1 was assayed using the profluorescent substrate Ac-WEHD-AFC. After initiation of the assay with substrate the plates were rapidly read using an automated robotic system (Kalypsys, Inc.) to maintain consistent timing. A kinetic mode of detection was used where the initial rate was collected (estimated final product formation was ~10%). Compounds were screened as a concentration-titration series that ranged from 57 uM to 0.7 nM. Below is the protocol used for caspase 1.
NCGC Assay Protocol Summary:
Caspase 1 was prepared in buffer (50 mM HEPES pH 7.5, 50 mM KCl, 200 mM NaCl, 10 mM DTT, 0.1% CHAPS) at a concentration of 66.6 nM and 3 uL was dispensed to all wells using black solid Kalypsys 1536-well plates. 20 nL of DMSO containing compounds was added using a pin-tool (Kalypsys Inc.) to columns 5-48. Then 20 nL of DMSO solution from a control plate was added to columns 1-4. Controls were: Column 1, 16 point titration with each concentration in duplicate (1:1 dilutions in DMSO; final starting concentration was 57 uM) of the caspase 1 inhibitor Ac-WEHD-CHO (Alexis Biochemicals); Column 2, a 16 point titration with each concentration in duplicate of the free AFC fluorophore prepared in DMSO (Alexis Biochemicals), final starting was 40 uM; Column 3 neutral (DMSO only) control; Column 4: DMSO alone, to serve as a negative control (no substrate was added). Then 1 uL of 20 uM the substrate Ac-WEHD-AFC (Alexis Biochemicals) prepared in the same buffer was dispensed to all wells except columns 2 and 4 and the plates were immediately transferred (< 1 min) to the Viewlux. The plates were then exposed using 405 nm excitation/520 nm emission filters for 4 sec and read at 20 sec intervals for 3 min. Final enzyme concentration was 50 nM and the final substrate concentration was 5 uM.
Concentration-response curves were fitted to the data calculated from slope of the linear regression of fluorescent intensity versus time (the rate). The concentration-effect curves were then classified based on curve quality (r2), response magnitude and degree of measured activity. […] Inconclusive compounds had appreciable concentration-dependent effects on both the measured rate and the interpolated basal fluorescence intensity at the start of the reaction but where the basal fluorescent intensity was marginal (e.g. < 10-fold). Inconclusive compounds also encompass highly fluorescent compounds (>100-fold increases in fluorescent intensities values relative to controls) where artificial concentration-dependent decreases in the rate occurred at high compound concentrations due to fluorescent interferences.
Keywords: Caspase 1, proteases, profluorescent, MLSMR, MLSCN, NIH Roadmap, qHTS, NCGC
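Note: plate controls were vehicle for no effect and no substrate for full effect.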

Activity change, negative = inhibition, inactive:
O=C(Oc1cc(OC(=O)c2ccccc2)c2c(c1)OC(c1ccc(OC(=O)c3ccccc3)c(OC(=O)c3ccccc3)c1)[C@@H](OC(=O)c1ccccc1)C2)c1ccccc1 (stereo partly drawn), O=C(/C(=N\O)n1cncn1)c1ccc(Br)cc1Br, CCC1(C)CC(=O)NC1=O (stereo not drawn), Cc1c(S(=O)(=O)O)oc2c1C(=O)C(=O)c1c-2ccc2c1CCCC2(C)C, Cc1ccc(Cc2nc(-c3cccc(C)c3)no2)cc1, N#CCC(=O)NC(=O)NCC1CC1, CCCCC/C=C/C=C/C=O, Cc1noc(C)c1CSc1nnc2ccc3ccccc3n12, COc1ccc(/C=C/C(=O)c2ccc(OC)cc2O)cc1 -5.59% [at 11.5 µM], CCC(CCC(C)C1CCC2C3CC=C4CC(O)CC[C@@]4(C)C3CC[C@@]12C)C(C)C (stereo partly drawn), Nc1nc2nc(Cl)[nH]c2c(=O)[nH]1, COc1ccc(N2C(=O)C3CCCN3C2c2cccc(OC)c2)cc1 (stereo not drawn), COc1ccccc1OCCNCC(O)COc1cccc2[nH]c3ccccc3c12 (stereo not drawn), Clc1ccc(C2[C@H]3CN(CC4CCCCC4)[C@H](c4ccccc4)C34CC2(c2cccnc2)C4)cn1 (stereo partly drawn), COC1C[C@@H](O[C@@H]2C(C)C(=O)OC(C)C(C)C(O)C(C)C(=O)[C@@]3(CO3)CC(C)C(OC3OC(C)CC(N(C)C)C3O)C2C)OC(C)[C@@H]1O (stereo partly drawn), COc1ccc(C2C(C#N)=C(N)Oc3cc(N)ccc32)cc1OC (stereo not drawn), CO[C@@H]1COC(=O)[C@H](Cc2ccccc2)NC(=O)C/C=C\[C@@H](C)[C@H](OC)COC(=O)[C@@H](C)NC(=O)C/C=C\[C@H]1C 0.468% [at 11.5 µM] and -0.511% [at 11.5 µM], C=C(C)C1CC=C(CO)CC1 (stereo not drawn), C[C@@H]1O[C@@H](OC[C@H]2O[C@@H](Oc3c(-c4cccc(O)c4O)oc4cc(O)cc(O)c4c3=O)[C@H](O)[C@@H](O)[C@@H]2O)[C@H](O)[C@H](O)[C@H]1O, BrC1C(Br)C(Br)C(Br)C(Br)C1Br (stereo not drawn), CC1(C)OC(C(O)(c2ccccc2)c2ccccc2)C(C(O)(c2ccccc2)c2ccccc2)O1 (stereo not drawn) -8.99% [at 11.5 µM], CCOc1ccc(Cn2nnc(C(=O)NCc3ccccc3)c2N)cc1, CC1C(O)CC2C(C(=O)O)=CO[C@@H](O[C@H]3OC(CO)C(O)C(O)C3O)C21 (stereo partly drawn), Cc1cccc2c3c(ccc12)C1=C(C(=O)C3=O)C(C)CO1 (stereo not drawn), C[C@@H]1CC[C@H]2[C@H](C)[C@H]3[C@H](C[C@H]4[C@@H]5CC=C6C[C@@H](O)CC[C@@]6(C)[C@@H]5C[C@@H](O)[C@]34C)N2C1 -2.52% [at 11.5 µM], Cn1c(SCC(=O)N2CCOCC2)nnc1-c1ccc(NC(=O)c2ccccc2F)cc1, CC1CCCN(C(=O)c2ccc3c(c2)C(=O)N(CCC2=CCCCC2)C3=O)C1 (stereo not drawn), CC(C)c1ccc(NC(=O)NC2CCCCC2)cc1, Nc1nc2[nH]c(=O)c(=O)[nH]c2c(=O)[nH]1, COC(=O)[C@@H]1C[C@H]2CC[C@H](O)C[C@H]2N1Cc1ccc(N2CCN(C)CC2)cc1, CC1O[C@@H](Oc2c(-c3ccc(O)c(O)c3)oc3cc(O)cc(O)c3c2=O)C(O)C(O)C1O (stereo partly drawn), Cc1csc(-c2nc3ccccc3n2C)n1, Brc1cc(Br)c(Oc2cc(Br)c(Br)cc2Br)cc1Br, O=C(O)c1ccc(Cl)c(S(=O)(=O)Nc2ccccc2Cl)c1, CC(=O)OCC1OC(C#Cc2ccccc2Cl)C=CC1OC(C)=O (stereo not drawn) -0.455% [at 11.5 µM], C[C@@H]1/C=C\CC(=O)OC[C@H]2O[C@@H](C=C[C@@H]2O)[C@H](C)/C=C\CC(=O)OC[C@H]2O[C@H]1C=C[C@@H]2O 0.74% [at 11.5 µM], CC1CC[C@@]23CCC4(C)[C@@]5(C)CCC6C(C)(C)C(O)CC[C@@]6(C)C5C=C[C@@]4(OC2=O)C3C1C (stereo partly drawn), CC(C)C1=CC2=CC[C@@H]3[C@](C)(CO)CCC[C@]3(C)C2CC1 (stereo partly drawn), COc1ncnc2sc3c(c12)CCCC3, CN1CCC(CNC(=O)c2ccc(-n3c(=O)c(=O)[nH]c4ccccc43)cc2)CC1, O=C(O)[C@@H]1[C@@H](C(=O)O)[C@]23C[C@@]2(C(=O)O)[C@]2(C(=O)O)CCC3=C3CCCC312 -0.0959% [at 11.5 µM], CN(C)Cc1c(C#N)c2ccccc2n1C, COCc1nnc(NC(=O)CS(=O)(=O)Cc2ccccc2)s1, CC(C)=CC1C(C(=O)O)C1(C)C (stereo not drawn), CCC1=C(OC(=O)N(CC)CC)N2C(=O)OC(=NCC3CC3)[C@]2(C)[C@H]2C1=CC[C@H]1C(=O)N(CC(=O)OC)C(=O)[C@H]12, CN1CCc2nc(-c3ccccc3)c(-c3ccccc3)cc2C1 -1.85% [at 11.5 µM], CC1(C)SC2C(NC(=O)COc3ccccc3)C(=O)N2C1C(=O)O (stereo not drawn), O=c1ccc2cc(S(=O)(=O)N3CCN(c4ccccc4)CC3)ccc2o1, CCOC(=O)[C@]1(C(/C=C/c2ccco2)NC(=O)OC)CCCC1=O (stereo partly drawn) -4.71% [at 11.5 µM], Cc1cnc(CNc2nc(-c3cccnc3)nc3ccccc23)cn1, O=C(COc1ccccc1)NCCc1nc2ccccc2[nH]1, COc1ccc(CNc2ncncc2-c2ccccc2OC)c(OC)c1, CCC[C@@H]1C[C@@]1(CCC)C(NC(=O)c1ccc(-c2ccccc2)cc1)c1cccc(Cl)c1 (stereo partly drawn), Cc1cccc(-c2cc(=O)c3cc(C)ccc3o2)c1, COc1ccc(/C=C/NC(=O)c2ccc(OC)cc2)cc1 -1.51% [at 11.5 µM], O=C(CN1CCOCC1)Nc1cc(Cl)ccc1Cl, COC(=O)NC(c1ccccc1)[C@]1(C(C)=O)CCCC1=O (stereo partly drawn) 0.536% [at 11.5 µM], Cc1c2c(nc3ccccc13)-c1cccc(=O)n1C2, COc1ccc(C2CC(=O)c3c(O)cc(OC4OC(COC5OC(C)C(O)C(O)C5O)C(O)C(O)C4O)cc3O2)cc1O (stereo not drawn), CC(=O)/C(=N\N=C(N)N)c1ccccc1 -1.52% [at 11.5 µM], C[C@]12C=CC(=O)C=C1CC[C@@H]1[C@@H]2C(=O)C[C@@]2(C)[C@H]1CC[C@]2(O)C(=O)CO, CC1=C(/C=C/C(C)=C/C=C/C(C)=C/C=C/C=C(C)/C=C/C=C(C)/C=C/C2=C(C)CCCC2(C)C)C(C)(C)CCC1, O=C1[C@H]2[C@H]3[C@H](O)[C@H](O)C/C(=N/OCc4ccccc4)[C@H]3CC[C@@H]2C(=O)N1Cc1ccccc1 -0.986% [at 11.5 µM], COC(=O)[C@@H]1C[C@@]2(O)[C@H](O)[C@H](O)[C@H](O)C[C@H]2N1Cc1ccc(C(C)(C)C)cc1, CC1(C)C(=O)C2(CCCCC2)C(=O)OC1c1cccs1 (stereo not drawn), CCOc1ccccc1C1NC(=O)NC(C)=C1C(=O)OCc1ccco1 (stereo not drawn), CN(C)c1cc2c(Nc3ccc4c(cnn4Cc4ccccc4)c3)ncnc2cn1, O=C(NCCN=C1NS(=O)(=O)c2ccccc21)c1ccc(S(=O)(=O)N2CCOCC2)cc1, CC1CCCCN1CCCNC(=O)c1ccc(-n2c(=O)c(=O)[nH]c3ccccc32)cc1 (stereo not drawn), Nc1ncnc2c1ncn2C1CC(O)C(CO)O1 (stereo not drawn), Cc1nnc(N(Cc2ccco2)C(=O)c2ccno2)s1, Cc1cc(Cl)ccc1N1C(=O)CC(SCCC(=O)O)C1=O (stereo not drawn), Cc1cc(C(=O)N2CCN(c3ccccn3)CC2)c(C)o1, CC(=O)OC1CCC2(O)CC1(C)CCC1C2CC1(C)C (stereo not drawn), O=S(=O)(c1ccccc1)N1CCC2(CC1)CN(Cc1nccs1)C2, COc1ccc2c3c1OC1CC(O)C=C[C@@]31CCN(C)C2 (stereo partly drawn), COc1c2c(cc3occ(-c4ccc5c(c4)OCO5)c(=O)c13)OC(C)(C)C=C2, Cc1cc(C(=O)COC(=O)c2cccs2)c(C)n1-c1c(C)n(C)n(-c2ccccc2)c1=O, CC(C)CO, CC1(C)OC2CC(=O)OC[C@@]23C1CC(=O)[C@]1(C)C3CC[C@@]2(C)C(c3ccoc3)OC(=O)C3O[C@@]321 (stereo partly drawn), O=C(NCCSc1ccccc1)c1ccco1, CN1CC(=O)N=C1N, COc1cc(OC)c2c(c1Cl)OC1(C2=O)C(O)=CC(=O)CC1C (stereo not drawn), O=C1OC(C(O)CO)C(O)=C1O (stereo not drawn), COC(=O)[C@@]1(Cc2ccccc2)[C@H]2c3cc(C(=O)N(C)C)n(CCSCCO)c3C[C@H]2CN1C(=O)c1ccccc1, C=C1C(=O)C23C(O)C1CCC2[C@]12COC3(O)C(O)C1C(C)(C)CC[C@H]2O (stereo partly drawn), Oc1ccc2ccccc2c1C=NCc1c(O)ccc2ccccc12 -2.14% [at 11.5 µM], Cc1cn(COC/C=C/c2ccccc2)c(=O)[nH]c1=O, CC(C)=CCC/C(C)=C/CC/C(C)=C/CC/C(C)=C/CO, CCc1c(C)c2c(C)[nH]nc2oc1=O, CCCC[C@@H]1C[C@H]1C(NC(=O)c1ccc(-c2ccccc2)cc1)c1ccc(-c2ccccc2)cc1 (stereo partly drawn), Cc1c(C(=O)OCc2cc(=O)n3cc(Br)ccc3n2)oc2ccccc12, FC(F)(F)c1ccc(CN2C[C@@H]3C(c4ccccc4)C4(c5ccccc5)CC3(C4)[C@H]2c2ccccc2)cc1 (stereo partly drawn)
